This is a sample that favours compounds with a hit; in the whole collection about 9% have one here.
JMJD2A Tudor: JMJD2A Tudor domain (human) inhibition; O75164; AlphaScreen JMJD2A-Tudor / H3K4me3 peptide binding; 390,000 compounds, 4.4% hits; Potency, µM (doses to about 114 µM), actives largely listed as inhibitors; note: nearly all actives have a fitted effect of over 50% in size
ALOX12 inh: inhibitors of human 12S-lipoxygenase ALOX12 | purified 12hLO, xylenol orange hydroperoxide absorbance | Potency, µM (highest dose often 108 µM), most hits filed as inhibitors | 580,000 compounds, 1.1% hits | AID 1671190
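Purified human 12hLO (150 nM final) in 25 mM Hepes, 0.01% Triton X-100, pH 7.0 was preincubated 15 min at room temperature with compound. Then 40 uM arachidonic acid was added, 30 min. Hydroperoxide was read by Fe-XO absorbance ratio 573/405 nm.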
G9a block: blocks human histone lysine methyltransferase G9a. Q96KQ7. G9a H3K9 monomethylation, AlphaScreen, 2 h. Potency, µM (titrated, usually from 102 µM), most hits filed as inhibitors. 350,000 compounds, 8.8% hits. AID 504332; note: nearly all actives have a fitted effect of over 75% in size
Target sequence (Q96KQ7 913-1193 limits assumed): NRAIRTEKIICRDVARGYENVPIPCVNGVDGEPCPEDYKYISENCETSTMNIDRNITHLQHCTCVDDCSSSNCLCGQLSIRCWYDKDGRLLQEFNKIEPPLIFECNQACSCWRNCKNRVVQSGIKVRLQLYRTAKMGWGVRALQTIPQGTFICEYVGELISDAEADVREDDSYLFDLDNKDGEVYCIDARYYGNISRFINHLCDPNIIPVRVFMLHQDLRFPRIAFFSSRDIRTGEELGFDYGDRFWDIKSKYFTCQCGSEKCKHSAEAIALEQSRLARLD
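AlphaScreen read-out: biotin-H3K9 peptide (500 nM) methylation by 20 nM enzyme with 20 uM SAM, 2 h at room temperature after 15 min compound preincubation; anti-monomethyl H3K9 antibody plus donor/acceptor beads, 10 min dark.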
PLK1 PBD block: PLK1 (human) polo-box domain binding inhibition | P53350 | Plk1 PBD binding of FITC phosphopeptide, fluorescence polarization | Potency, µM, usual class: inhibitors | 360,000 compounds, 2.8% hits | AID 720504; note: series mostly up to about 57 µM; nearly all actives have a fitted effect of over 65% in size
HP1b binding inh: HP1-beta chromodomain-methylated histone interaction inhibition | P83916 | AlphaScreen HP1-beta / biotin-H3K9me3 peptide binding | Potency, µM (highest dose often 114 µM), hits mostly inhibitors | 390,000 compounds, 0.56% hits | AID 540317; note: nearly all actives have a fitted effect of over 70% in size
Target sequence (P83916 whole entry, looked up): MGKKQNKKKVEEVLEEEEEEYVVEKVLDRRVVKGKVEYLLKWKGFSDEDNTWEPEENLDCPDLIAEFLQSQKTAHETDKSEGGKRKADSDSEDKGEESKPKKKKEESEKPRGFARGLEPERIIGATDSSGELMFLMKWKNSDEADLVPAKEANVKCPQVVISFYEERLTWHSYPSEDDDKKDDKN
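AlphaScreen: HP1-beta (50 nM) preformed 30 min with biotin-H3(1-18)K9me3 peptide (50 nM) in PBS pH 7.4, 0.01% Tween-20. Compound added for 30 min at RT, then streptavidin donor/nickel chelate acceptor beads (10 ug/mL) for 30 min.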
BAZ2B block: inhibitors of human BAZ2B bromodomain | Q9UIF8 | AlphaScreen BAZ2B-H3K14Ac peptide displacement | Potency, µM (doses to about 114 µM), most hits filed as inhibitors | 360,000 compounds, 4.4% hits | AID 504333; note: nearly all actives have a fitted effect of over 60% in size
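Inhibition is scored as reduced AlphaScreen emission. The BAZ2B/b-H3(5-23)K14Ac complex (50 nM each) in PBS pH 7.4, 0.01% Tween-20 meets compound (up to 110 uM) for 30 min at RT before bead addition.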
Large screens that a line does not name were inactive. Calls come from the whole dose curve; as a rule, active = well fitted curve in the direction sought with a large enough effect; inconclusive = small, poorly fitted or top-dose-only effect, or another doubt; inactive = no such curve, though single readings can be large; an effect the other way counts as inactive or inconclusive.

CCOc1ccc(OCCC(=O)OCC(=O)N2CCN(S(=O)(=O)c3ccc(C)cc3)CC2)cc1	ALOX12 inh inconclusive, G9a block 56µM
CCOc1ccccc1N1CCN(CC(=O)Nc2nc(C)c(C(=O)N(C)C)s2)CC1	JMJD2A Tudor 14.1µM, ALOX12 inh inconclusive (no result: G9a block)
CC(C)Oc1ccc(C(=O)O)c(C(=O)O)c1	JMJD2A Tudor 79µM
COc1ccc(CNC(=O)CCC(=O)Nc2cccnc2)cc1	G9a block 40µM
Cc1cccc(C2c3[nH]c4ccccc4c3CCN2C(=O)Cc2nc(-c3ccccc3)n[nH]2)n1 (configuration not stated)	JMJD2A Tudor inconclusive, G9a block inconclusive
Cc1ccc2[nH]c(=O)c(CNC(C)(C)C)cc2c1	G9a block inconclusive
N#Cc1nc(-c2ccc(COc3ccc(Cl)cc3)o2)oc1N1CCCCC1	JMJD2A Tudor inconclusive, G9a block 3.16µM, BAZ2B block inconclusive (no result: PLK1 PBD block)
CC1(C)CC(=O)C(c2ccccc2)(c2ccccc2)C(=O)C1	none (no result: G9a block, BAZ2B block)
CCOC(=O)C1CCN(Cc2nc3ccc(Cl)cc3n2CCO)CC1	JMJD2A Tudor 1.12µM, ALOX12 inh inconclusive, G9a block inconclusive, HP1b binding inh 14.1µM, BAZ2B block 44.7µM
O=C(NCNC(=O)c1ccccc1)c1ccccc1	none
O=C(c1nnc(COc2ccc3c(c2)OCO3)n1-c1ccccc1)N1CCC[C@@H]1c1nc2ccccc2[nH]1	none (no result: JMJD2A Tudor, G9a block, PLK1 PBD block, HP1b binding inh, BAZ2B block)
Cc1ccc(C(=O)NC(=S)N2CCN(C)CC2)cc1Br	ALOX12 inh inconclusive, G9a block 45µM
COc1ccc(CNc2nc3ccccc3n2Cc2ccc(C)cc2)cc1OC	G9a block 79.4µM, BAZ2B block inconclusive
CCC(=O)Nc1cccc(NC(=O)CSc2nnc(C(C)C)n2CC)c1	none
CCN(CC)C(=O)c1sc2nc(Cc3ccccc3)[nH]c(=O)c2c1C	JMJD2A Tudor inconclusive, G9a block inconclusive, PLK1 PBD block 29.9µM
COc1cc2c(cc1OC)C(c1ccccc1)N(C(=O)CCl)CC2 (configuration not stated)	none
COCCn1nnnc1C(c1cc2ccc(OC)cc2[nH]c1=O)N1CCN(C2CCCCC2)CC1 (configuration not stated)	none
Cc1[nH][nH]c(=O)c1C(c1ccc([N+](=O)[O-])cc1)c1c(C)[nH][nH]c1=O	PLK1 PBD block 27µM (no result: G9a block)
O=Cc1c(Sc2ccccn2)nc2ccccn2c1=O	none
COC(=O)c1ccc(NC(=O)Nc2ccc3c(c2)nc(C)n3C)cc1	none
C/C(=N\NC(=O)c1ccc(Br)cc1)c1ccccc1	none
CCOc1cc(/C=C(\C(=O)O)c2ccc(S(=O)(=O)N3CCCC3)s2)ccc1OC	none
Cc1nc(N2CCN(c3ccccc3O)CC2)c2c(-c3ccccc3)csc2n1	JMJD2A Tudor inconclusive, G9a block inconclusive, HP1b binding inh inconclusive, BAZ2B block 40µM
O=C(CSc1nncs1)Nc1cc(S(=O)(=O)N2CCOCC2)ccc1N1CCCC1	ALOX12 inh inconclusive, G9a block 35.5µM
COCCN(C(=O)COC(=O)C1CCC(C(C)(C)C)CC1)c1c(N)n(Cc2ccccc2)c(=O)[nH]c1=O (configuration not stated)	ALOX12 inh inconclusive, G9a block 32µM
CNc1c(NC(=O)c2cc(Cl)ccc2OC)c(=O)oc2ccccc12	none (no result: JMJD2A Tudor, G9a block, PLK1 PBD block, HP1b binding inh, BAZ2B block)
COc1cc(CN2CCC(C(=O)NC3CCCC3)CC2)ccc1O	JMJD2A Tudor inconclusive, ALOX12 inh inconclusive, G9a block inconclusive, HP1b binding inh inconclusive, BAZ2B block 31.6µM
S=c1[nH]nc(-c2ccccc2)n1/N=C/c1cccs1	JMJD2A Tudor 18µM, G9a block 0.56µM (no result: ALOX12 inh)
Cc1csc(NC(=O)c2cccnc2)n1	none
C=CCNC(=O)c1onc(CSc2ccccc2)c1C(=O)NCC=C	none (no result: G9a block, BAZ2B block)
Cc1nc2ccccc2n1CCNC(=O)C1CC(=O)N(c2n[nH]c3ccccc23)C1 (configuration not stated)	none (no result: JMJD2A Tudor, G9a block, PLK1 PBD block, HP1b binding inh, BAZ2B block)
O=C1C(=O)N(CCN2CCOCC2)C(c2ccc([N+](=O)[O-])cc2)/C1=C(/O)c1ccc2c(c1)OCO2 (configuration not stated)	JMJD2A Tudor 25µM, ALOX12 inh inconclusive, PLK1 PBD block inconclusive (no result: G9a block)
COC[C@@H]1CCCN1Cc1cn(Cc2ccccc2)nc1-c1cc2ccccc2o1	none (no result: JMJD2A Tudor, G9a block, PLK1 PBD block, HP1b binding inh, BAZ2B block)
O=C(COC(=O)/C=C/c1ccccc1)Nc1cccnc1Cl	G9a block 50.1µM
CC(C)C(=O)Nc1ccc(C2(C(=O)O)CCC2)cc1	none (no result: JMJD2A Tudor, G9a block, PLK1 PBD block, HP1b binding inh, BAZ2B block)

Bioassay records: PubChem, National Center for Advancing Translational Sciences (NCATS)
